Measured values taken from PubChem BioAssay (NCI).
The panel holds about 83,000 compounds, 20% with a hit somewhere; the sample as a whole holds those more often.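 Negative percent growth values reflect cell death: -40 means 40% of the cells present at the start died, and -100 means all died.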 Values without a mark were called inactive. Calls of active or inactive are those of the source. The calls were made as follows: active = growth percent below 10; inactive = the rest.

Tests used:
Test in all cases: NCI-60 one-dose screen, 48 h (100 = growth as untreated, 0 = no growth, -100 = all killed)
[1] = test system: SK-MEL-2 melanoma; conditions: 10 µM unless noted
[2] = test system: EKVX NSCLC; conditions: 10 µM unless noted
[3] = test system: SN12C renal; conditions: 10 µM unless noted
[4] = test system: UO-31 renal; conditions: 10 µM unless noted
[5] = test system: TK-10 renal; conditions: 10 µM unless noted
[6] = test system: ACHN renal; conditions: 10 µM unless noted
[7] = test system: CAKI-1 renal; conditions: 10 µM unless noted
[8] = test system: CCRF-CEM leukemia; conditions: 10 µM unless noted
[9] = test system: MOLT-4 leukemia; conditions: 10 µM unless noted
[10] = test system: SR leukemia; conditions: 10 µM unless noted
[11] = test system: RPMI-8226 leukemia; conditions: 10 µM unless noted
[12] = test system: OVCAR-8 ovarian; conditions: 10 µM unless noted
[13] = test system: OVCAR-5 ovarian; conditions: 10 µM unless noted
[14] = test system: OVCAR-4 ovarian; conditions: 10 µM
[15] = test system: IGROV1 ovarian; conditions: 10 µM unless noted
[16] = test system: OVCAR-3 ovarian; conditions: 10 µM unless noted
[17] = test system: HS 578T breast; conditions: 10 µM unless noted
[18] = test system: NCI/ADR-RES ovarian; conditions: 10 µM unless noted
[19] = test system: SK-OV-3 ovarian; conditions: 10 µM unless noted
[20] = test system: A498 renal; conditions: 10 µM unless noted

| SMILES | growth [1] | growth [2] | growth [3] | growth [4] | growth [5] | growth [6] | growth [7] [%] | growth [8] | growth [9] | growth [10] | growth [11] | growth [12] | growth [13] | growth [14] | growth [15] | growth [16] | growth [17] | growth [18] | growth [19] | growth [20] |
| --- | --- | --- | --- | --- | --- | --- | --- | --- | --- | --- | --- | --- | --- | --- | --- | --- | --- | --- | --- | --- |
| O=C1COCCN1c1ccc(Nc2nc(Cl)nc(N3CCOCC3)n2)cc1 | 91.6% | 92.3% | 102% | 93.5% | 90.5% | 98.5% | 89.2 | 97% | 96.3% | 88.9% | 98.9% | 97.9% | 88.3% | 102% | 103% | 103% | 104% | 97.6% | – | – |
| Cc1ccc(-n2nc3n(/c2=N\C(=O)NS(=O)(=O)c2ccc(C)cc2)CCN3C2=NCCN2)cc1 | 109% | 99.5% | 97% | 84.1% | 101% | 94.5% | 90 | 107% | 112% | 135% | 106% | 103% | 95.4% | – | 104% | 109% | 99.7% | 105% | 99.1% | – |
| COc1ccc2c(c1)C(C)Cc1c(Cl)ncnc1N2C (configuration not stated) | -29.4% (active) | 12.4% | -0.561% (active) | 16.9% | 13% | 9.12% (active) | – | 13.8% | 1.59% (active) | -2.06% (active) | -2.61% (active) | 7% (active) | 41.5% | 7.09% (active) | 23.7% | 2.22% (active) | 16.9% | 2.03% (active) | 12.2% | -39.3% (active) |
| C#C[C@]1(O)CC[C@H]2[C@@H]3CC=C4c5nc(Nc6ncccn6)sc5CC[C@]4(C)[C@H]3CC[C@@]21C | 18% | 43.6% | 82.8% | 83.4% | 77.3% | 60.7% | 58.6 | 48.6% | – | 17.8% | -12.3% (active) | 77% | 86% | 67.9% | 70.8% | 65.3% | 1.8% (active) | 75.4% | – | – |
| C[C@H]1[C@H](C)CC[C@]2(C(=O)O)CC[C@]3(C)C(=CC[C@@H]4[C@@]5(C)C/C(=C/c6ccco6)C(=O)C(C)(C)[C@@H]5CC[C@]43C)[C@H]12 | -64% [100 µM] (active) | -68.4% [100 µM] (active) | -56% [100 µM] (active) | -99.5% [100 µM] (active) | -73.4% [100 µM] (active) | -97.9% [100 µM] (active) | – | -26.4% [100 µM] (active) | -10.8% [100 µM] (active) | 31.2% [100 µM] | -19.3% [100 µM] (active) | -19% [100 µM] (active) | -48.8% [100 µM] (active) | – | -59.6% [100 µM] (active) | -74.5% [100 µM] (active) | -13.9% [100 µM] (active) | -58.9% [100 µM] (active) | -17.3% [100 µM] (active) | -56.2% [100 µM] (active) |
| O=C(CCN1CCCCC1)c1ccc(Cl)cc1 | 104% | 101% | 111% | 96% | 103% | 110% | – | 93.6% | 108% | 112% | 85.8% | 113% | 102% | 105% | 107% | 106% | 108% | 114% | 103% | 79.5% |
| CCOC(=O)/C(C#N)=C(\C)CCc1ccccc1 | 106% | 105% | 118% | 99.6% | 140% | 101% | 80.9 | – | 153% | 153% | 61.1% | 103% | 108% | 58.9% | 81.2% | 118% | 98.7% | 98.8% | 125% | – |
| COc1ccc(-c2ccc(NNC(=O)c3ccc(F)cc3)nn2)cc1OC | 93.5% | 40.5% | 57.1% | 34.8% | 43.7% | 54.8% | – | 79.5% | 60.2% | 51% | 70.7% | 66.8% | 50.3% | 81.8% | 22.1% | 78.6% | 41.1% | 65.4% | – | 2.09% (active) |
| COc1ccc(NC(=S)NNc2ccc(-c3ccc(OC)c(OC)c3)nn2)cc1 | 106% | 104% | 100% | 83.3% | 105% | 102% | – | – | 96.3% | 98.1% | 103% | 101% | 103% | 100% | 103% | 110% | 95.8% | 111% | – | 83.4% |
| CCC(Br)(CC)C(=O)c1ccc(OCC(=O)O)c(Cl)c1Cl | 94.6% | 95.3% | 89.1% | 92.1% | 125% | 108% | – | 116% | 109% | 120% | 121% | 97.4% | 106% | 97.4% | – | 116% | 107% | 99.1% | 94.3% | 97.1% |
| Clc1ccccc1/C=N\Nc1ccccn1 | 92.8% | 76.2% | 92.2% | 66.8% | 66.7% | 87.7% | – | 95.1% | 83.5% | 90.5% | 93.1% | 90.1% | 104% | 68% | 64% | 94.1% | 99.4% | 91.1% | 84.1% | 110% |
| CCCCCn1c(C)cc(/C=C\c2ccc3cc(C)ccc3[n+]2C)c1C | -81.9% (active) | -47.9% (active) | -90.3% (active) | -61.4% (active) | -57.6% (active) | -89.3% (active) | – | -13.3% (active) | 7.02% (active) | 9.57% (active) | -43.5% (active) | -69.5% (active) | 12% | -8.22% (active) | -84% (active) | -72.7% (active) | -24.4% (active) | 59.1% | – | -46% (active) |
| Nc1ccc(NC(=O)c2ccccc2)c2c1C(=O)c1ccccc1C2=O | 108% | 76.3% | 97.8% | 74.2% | 96.1% | 92.6% | – | 91.1% | – | 96.8% | 102% | 96.9% | 117% | 103% | – | 96.5% | – | 99.6% | 112% | 113% |
| CCCCCCCCCCCCCC[n+]1cccc(C(N)=O)c1 | -12.1% (active) | -16.2% (active) | 1.56% (active) | 62% | 24% | 35.4% | – | -18.8% (active) | -31% (active) | -25.9% (active) | -51.2% (active) | 18% | 44.2% | 14.5% | – | -32.4% (active) | – | 105% | 23.3% | 61.1% |
| Cn1cc(-c2noc(-c3cn(C)c4ncc(F)cc34)n2)c2ccccc21 | 93.8% | 34.3% | 33.6% | 61.7% | 38.9% | 66.3% | – | 78% | 77.4% | 69.1% | 78.2% | 40% | 75.1% | -29.4% (active) | 45% | 32.5% | 30.9% | 58.2% | 7.74% (active) | 62.9% |
| COc1ncnc2c(-c3ccccc3)cn(COCc3ccccc3)c12 | 34.5% | 41.4% | 66.6% | 44.2% | 43.1% | 51% | – | 41.1% | 7.9% (active) | 18.2% | 29.2% | 26.6% | 110% | 54.4% | 71% | 62.8% | 81.2% | – | 82.7% | 51.9% |
